# Screening data: PubChem, National Center for Advancing Translational Sciences (NCATS)
# PNC assembly inh: perinucleolar compartment assembly inhibition; PC3M PTB-GFP, PNC prevalence imaging, 16 h; hits give low values; activity change (PNC), negative = inhibition, % at 10 µM; 3.1% of 140,000 active;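 active = readout at or below -70, meaning at least 70% loss of cells showing the perinucleolar compartment, a nuclear body marking cancer cells; inconclusive = readout between -30 and a set limit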
#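 Compounds are pinned in duplicate onto adhered PC3M cells stably expressing GFP-tagged PTB and incubated 16 h at 37 C. Cells are then fixed, nuclei stained with Hoechst, and PNC-positive cells counted.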
# ALDH1A1 block: blocks purified human ALDH1A1 activity. P00352. Purified ALDH1A1, NADH fluorescence, propionaldehyde substrate. Potency, µM (doses to about 75.3 µM), most hits filed as inhibitors. 7.3% of 220,000 active. AID 1030
# Target sequence (P00352 whole entry, looked up): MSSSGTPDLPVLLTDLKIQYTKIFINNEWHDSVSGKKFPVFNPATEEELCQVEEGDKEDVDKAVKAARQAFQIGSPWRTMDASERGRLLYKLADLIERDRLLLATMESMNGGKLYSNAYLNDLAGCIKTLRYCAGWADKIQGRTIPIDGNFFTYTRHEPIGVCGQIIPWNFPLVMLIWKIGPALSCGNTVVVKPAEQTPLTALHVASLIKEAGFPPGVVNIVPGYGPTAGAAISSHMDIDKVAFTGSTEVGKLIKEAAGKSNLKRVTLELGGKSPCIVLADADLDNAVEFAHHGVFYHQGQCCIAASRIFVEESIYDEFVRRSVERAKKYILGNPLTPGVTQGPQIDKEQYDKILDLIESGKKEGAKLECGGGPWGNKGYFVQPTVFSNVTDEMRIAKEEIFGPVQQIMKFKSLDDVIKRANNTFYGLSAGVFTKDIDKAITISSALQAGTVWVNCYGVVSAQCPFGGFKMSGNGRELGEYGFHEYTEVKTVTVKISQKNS
# HPGD block: HPGD (human) dehydrogenase inhibition. purified HPGD, NADH fluorescence kinetic, PGE2 substrate. P15428. Potency, µM, actives largely listed as inhibitors. 4.3% of 150,000 active
#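 20 nM HPGD preincubated 15 min at room temperature with compound in 50 mM Tris-HCl pH 8, 0.01% Tween 20. Started with 1 mM NAD+ and 30 uM prostaglandin E2; NADH fluorescence (360/450 nm) read 5 times over 30-s intervals, last minus first.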
# LMNA splice mod: changes lamin A minigene splicing in HeLa cells; HeLa LMNA splicing GFP/RFP minigene ratio, 48 h; Potency, µM (doses to about 46.1 µM), hits mostly inhibitors; 0.01% of 200,000 active; AID 1487; active = well fitted inhibition curve with a large enough effect in the signal ratio, with a control signal flat, not every such curve was filed as active; inconclusive = small, poorly fitted or top-dose-only effect, or effect the other way, or a change in a side signal; the % refers to the signal ratio
#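 S3 HeLa stable clones carrying a lamin A-EGFP splicing minigene plus DsRed2 were seeded at 600 cells/well in Opti-MEM with 2% FBS, pin-dosed and incubated 48 h at 37°C. Acumen cytometry (488 nm) gave the GFP/RFP total-intensity ratio.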
# 12-hLO inh: 12-hLO (ALOX12) enzyme inhibition; purified 12-hLO, xylenol orange hydroperoxide absorbance; Potency, µM (top dose mostly 57.1 µM), hits mostly inhibitors; 0.12% of 150,000 active; AID 1452; active = well fitted inhibition curve with a large enough effect; inconclusive = small, poorly fitted or top-dose-only effect; note: nearly all actives have a fitted effect of over 55% in size
#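 Hydroperoxide formation by human 12-lipoxygenase from 40 uM arachidonic acid was followed colorimetrically via ferric-xylenol orange complex, using the 573/405 nm absorbance ratio. Enzyme concentration was 150 nM, with 30 min reaction at room temperature.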
# Numbers stand for hits; . = inactive; ? = inconclusive; / = not tested or not shown; [ ] = dose if it differs, or a comment. The list is not random: actives were taken first. Their share in the collection is about 10%. Unless noted, calls come from the whole dose curve; as a rule, active = well fitted inhibition curve with a large enough effect (not every such curve was filed as active); inconclusive = small, poorly fitted or top-dose-only effect, or another doubt; inactive = no such curve, though single readings can be large or run the other way.
SMILES,PNC assembly inh,ALDH1A1 block,HPGD block,LMNA splice mod,12-hLO inh
C=C(C#N)C(=O)OCC,/,8.9µM,.,/,.
Cc1cc(C(=O)C(C)Cl)c(C)n1Cc1ccco1 (configuration not stated),/,7.1µM,/,.,/
C/C(N)=C(/C#N)C(=O)CSc1nc2scc(-c3ccccc3)c2c(=O)n1C,/,5.62µM,/,?,/
Cc1cccc(N2CCN(C(=O)c3c(C)oc4ncnc(N5CCCCC5)c34)CC2)c1C,/,/,/,.,/
COc1ccc(NC(=O)N(CCC(C)C)C(C)c2cccs2)c(OC)c1 (configuration not stated),/,/,/,.,/
CC(C)(C)NS(=O)(=O)c1cnc(Cl)c(Cl)c1,.,32µM,.,.,.
N#CCc1ccc(C(=O)c2ccccc2)s1,-81.9,?,28.2µM,.,.
Fc1ccc(CSc2nnc(-c3cccs3)o2)cc1,?,.,15.8µM,.,.
O=C(OCCN1CCOCC1)C(c1ccccc1)c1ccccc1,?,25µM,.,.,.
COC(=O)[C@H]1C[C@@H]1[C@H](NC(=O)c1cc(C)nn1C)c1ccccc1,/,?,.,/,.
Cc1ccc(SCC(=O)NCCN2C(=O)CSC2=O)c(C)c1,-100,.,.,.,.
Cc1ccc(NC(=O)c2sc3nc[nH]c(=O)c3c2C)cc1C,/,/,/,.,/
O=C(O)c1ccc(C(=O)O)c(C(=O)c2ccccc2)c1,.,.,.,.,.
N=c1n(CC(=O)c2ccc([N+](=O)[O-])cc2)c2ccccc2n1Cc1ccccc1Cl,-88,.,.,.,.
Cc1cc(C)n(C(=O)/C(C#N)=N/Nc2cc(Cl)cc(Cl)c2)n1,/,.,/,.[9.22 µM],/
COC(=O)c1sc(=S)n(-c2ccccc2OC)c1N,.,.,14µM,.,.
COc1ccc2c(c1)O[C@@H](c1cccc(C(F)(F)F)c1)[C@H](OC(=O)NS(=O)(=O)c1ccc(F)cc1)C2=O,/,.,.,/,/
Cc1ccc(Nc2nnc(SCC(=O)NCCN3C(=O)CSC3=O)s2)cc1C,?,18µM,/,.,.
Cc1ccc(OC(C)C)c(CN(CCO)CCO)c1,-91,.,.,.,.
O=C(Nc1nccs1)c1ccc(COc2ccc(Cl)cc2)o1,.,.,.,?,.
O=C(CCCSc1nc2ccccc2[nH]1)Nc1nnc(-c2ccccc2)o1,.,.,.,?,.
Cc1ccc(CC(=O)NCC(C)C)cc1,?,.,18µM,.,.
O=C(C1=C(O)/C(=C/c2ccc(O)cc2)CCC1)C(F)(F)F,.,0.0794µM,.,?,?
N=c1n(CC(=O)c2ccc([N+](=O)[O-])cc2)c2ccccc2n1Cc1ccccc1,.,.,.,.,.
C=CCn1c(N)cc(=O)nc1SCC(=O)N1CCN(c2ccc(F)cc2)CC1,.,14µM,.,.,.
SMILES,PNC assembly inh,ALDH1A1 block,HPGD block,LMNA splice mod,12-hLO inh
Cc1ccccc1CN1C(=O)c2ccccc2Sc2ccc(C(=O)NC3CCCCC3)cc21,/,/,/,.,/
CC(=O)OCC1OC(n2cnc3c(Cl)nc(Cl)nc32)C(OC(C)=O)C1OC(C)=O (configuration not stated),/,?,.,?,.
CCOC(=O)c1cc(C(C)(C)C)oc1CNC(=O)c1c(C)oc2c1CCCC2,.,18µM,.,.,.
COCCn1c(=O)c(-c2ccc(OC)cc2)nc2cnc(N3CCN(C)CC3)nc21,/,?,/,.,/
CCCN1C(=O)c2cc(C(=O)O)ccc2C1O (configuration not stated),?,.,.,.,.
CN(CC(=O)N1CCc2ccccc21)S(=O)(=O)c1ccc(Cl)cc1,.,.,.,.,.
NS(=O)(=O)c1ccc(NC(=S)NC(=O)c2ccc(Br)o2)cc1,/,?,/,.,/
Cc1ccc(CSCCC(=O)NCc2ccc(F)cc2Cl)cc1,/,/,/,.,/
COc1ccc(CCNC(=O)C(=O)NCc2ccc(Cl)cc2)cc1OC,/,0.63µM,/,/,/
c1ccc(Cc2noc(CN3CCN(CCOc4ccccc4)CC3)n2)cc1,/,.,/,/,/
O=[N+]([O-])c1cc(C(F)(F)F)ccc1Sc1ccc2ccccc2n1,.,?,16µM,?,.
COc1ccc(-c2nc(SCC(=O)NCCc3ccc(OC)c(OC)c3)n[nH]2)cc1,/,/,/,.,/
O=C1CN(C(=O)COC(=O)C2=COCCO2)c2ccccc2N1,?,.,/,.,.
Cc1cc(C)c(C)c(S(=O)(=O)NCc2ccc(C(=O)N3CCCCC3)cc2)c1C,.,?,2µM,.,.
CCOc1ccc(NC(=O)C(=O)NCC(c2cccnc2)N2CCc3ccccc32)cc1 (configuration not stated),/,/,/,.,/
CCOC(=O)c1cnn(-c2ncnc3c2oc2ccccc23)c1N,.,.,.,.,.
O=S1(=O)C=C(Sc2nc3ccccc3s2)c2ccccc21,?,14µM,?,?,.
CSc1ccc(CCNC(=O)c2sc3ncccc3c2-n2cccc2)cc1,/,/,/,.,/
Cc1ccc2c(c1)C(O)(CC(=O)/C=C/C=C/c1ccccc1)C(=O)N2 (configuration not stated),-92,.,.,.,.
Cc1cc(C)cc(Oc2ccccc2/C=N\O)c1,?,.,22µM,.,.
CC(CN1CCOCC1)C(=O)c1ccccc1 (configuration not stated),.,32µM,.,?,.
Cc1cc(/C=C(\C#N)C(=O)Nc2ccc(Cl)cc2)c(C)n1-c1ccc(N2CCOCC2)c([N+](=O)[O-])c1,?,?,.,?,.
Oc1oc(-c2ccccc2)nc1C=Nc1ccccc1,.,?,.,.,.
CCOC(=O)C1CCCN(c2cc(C)nc3c(-c4ccccc4OC)c(C)nn23)C1 (configuration not stated),/,/,/,.,/
